The text below walks through data of PubChem BioAssay (EPA / NIEHS).

SMILES strings stand for the structures. Records with an inconclusive call do not appear. The source holds several records for some structures; these can differ, active in one and inactive in another. Calls of active or inactive are those of the source. The calls were made as follows, unless noted: active = hit-call score of the fitted dose curve at least 0.9, where 1 is the maximum; inactive = score below 0.9.

Assay [1] addresses Bile acid receptor (Homo sapiens) (UniProt Q96RI1). The assay can be described thus: ATG_FXR_TRANS: Attagene TRANS-FACTORIAL HepG2 Assay for Farnesoid X Receptor (FXR) (AID 2282979; active = hit-call score of the fitted dose curve at least 0.9, where 1 is the maximum;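 also: hits raise reporter mRNA above DMSO so AC50 marks FXR activation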). To be noted: HepG2 Attagene TRANS FXR-GAL4 reporter transcription. An outline of the steps: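 HepG2 cells were transiently transfected with GAL4-UAS reporters driven by chimeric NR-Gal4 proteins and dosed for 24 h. Reporter mRNA was quantified by RT-PCR, fluorescent labelling, HpaI digestion and capillary electrophoresis, with gain of signal scored versus DMSO.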

Assay [2] has as its target Oxysterols receptor LXR-alpha (Homo sapiens) (UniProt Q13133). The assay can be described thus: ATG_LXRa_TRANS: Attagene TRANS-FACTORIAL HepG2 Assay for human Liver X Receptor alpha (LXRa) (AID 2282980; active = hit-call score of the fitted dose curve at least 0.9, where 1 is the maximum). To be noted: HepG2 Attagene TRANS reporter, LXRa transactivation. An outline of the steps: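 HepG2 cells transiently transfected with GAL4-UAS reporter units for chimeric NR-Gal4 proteins, exposed to chemicals for 24 h. Reporter mRNA quantified by RT-PCR and capillary electrophoresis; gain of signal fitted relative to DMSO.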

For assay [3], the target named is Hepatocyte nuclear factor 4-alpha (Homo sapiens) (UniProt P41235). Nature of the assay: ATG_HNF4a_TRANS: Attagene TRANS-FACTORIAL HepG2 Assay for human Hepatocyte Nuclear Factor 4 alpha (HNF4a) (AID 2282982; active = hit-call score of the fitted dose curve at least 0.9, where 1 is the maximum). To be noted: HepG2 HNF4a transactivation reporter, mRNA readout. An outline of the steps:
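Transient MRTU transfection of HepG2, 24 h dosing. Readout: reporter mRNA via RT-PCR + capillary electrophoresis, fluorescence; activity fit upward relative to DMSO control.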

Assay [4] can be described thus: ATG_M_06_TRANS: Attagene TRANS-FACTORIAL HepG2 Assay for M06 Transcription Factor (Internal Marker) (AID 2282983; active = hit-call score of the fitted dose curve at least 0.9, where 1 is the maximum;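 also: reporter transcript level by RT-PCR then capillary electrophoresis fluorescence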). To be noted: HepG2 Attagene TRANS M06 internal marker reporter. An outline of the steps:
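mRNA levels of a reporter transcript, quantified as FAM fluorescence on capillary electrophoresis, served as readout. HepG2 cells expressing exogenous GAL4-chimera reporter constructs were exposed for 24 h. Gain of signal over DMSO was evaluated.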

Assay [5] in a line: ATG_M_32_TRANS: Attagene TRANS-FACTORIAL HepG2 Assay for M32 Transcription Factor (Internal Marker) (AID 2282984; active = hit-call score of the fitted dose curve at least 0.9, where 1 is the maximum;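 also: transcript level of a background control reporter unit measured by RT-PCR and capillary electrophoresis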). To be noted: HepG2 Attagene TRANS M32 internal marker reporter. An outline of the steps:
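Read-out: fluorescent reporter cDNA fragments resolved by capillary electrophoresis after RT-PCR of total RNA. Transfected HepG2 cells were exposed to chemical for 24 h. Activity scored in the positive direction relative to DMSO.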

In assay [6] the target is Nuclear receptor subfamily 4 group A member 2 (Homo sapiens) (UniProt P43354). The assay can be described thus: ATG_NURR1_TRANS: Attagene TRANS-FACTORIAL HepG2 Assay for human Nuclear Receptor Related Protein 1 (NURR1) (AID 2282985; active = hit-call score of the fitted dose curve at least 0.9, where 1 is the maximum). To be noted: HepG2 Attagene TRANS reporter, mRNA readout. An outline of the steps: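 Read-out: reporter mRNA induction by RT-PCR plus capillary electrophoresis with fluorescence detection, after 24 h dosing of transfected HepG2 cells. Exogenous NR-Gal4 chimera activity drives GAL4-UAS reporter; activity fitted upward versus DMSO.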
Chain of Nuclear receptor subfamily 4 group A member 2 (Homo sapiens) (P43354 whole entry, looked up, the tested form may be a part): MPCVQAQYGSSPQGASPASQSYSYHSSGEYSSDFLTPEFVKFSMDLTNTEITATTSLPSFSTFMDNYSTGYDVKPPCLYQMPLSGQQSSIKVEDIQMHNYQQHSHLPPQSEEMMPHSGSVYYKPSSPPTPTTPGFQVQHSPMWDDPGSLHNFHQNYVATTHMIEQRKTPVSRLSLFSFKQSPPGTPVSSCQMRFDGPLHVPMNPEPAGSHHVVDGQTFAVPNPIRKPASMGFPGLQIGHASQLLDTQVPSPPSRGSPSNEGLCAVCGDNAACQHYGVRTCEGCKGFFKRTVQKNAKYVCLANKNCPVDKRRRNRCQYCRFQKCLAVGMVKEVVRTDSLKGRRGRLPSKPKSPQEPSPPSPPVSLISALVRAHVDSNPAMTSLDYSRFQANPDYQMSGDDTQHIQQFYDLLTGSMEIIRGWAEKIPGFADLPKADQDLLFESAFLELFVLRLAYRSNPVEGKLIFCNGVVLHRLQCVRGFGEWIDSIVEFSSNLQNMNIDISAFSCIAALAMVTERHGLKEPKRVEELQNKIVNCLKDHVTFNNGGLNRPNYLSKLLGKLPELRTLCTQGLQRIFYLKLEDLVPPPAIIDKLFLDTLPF

The target in assay [7] is Transcriptional activator Myb (Homo sapiens) (UniProt P10242). Nature of the assay: ATG_Myb_CIS: Attagene CIS-FACTORIAL HepG2 Assay for human Myeloblastosis (Myb) Proto-Oncogene Transcription Factor (AID 2282986). To be noted: HepG2 Attagene CIS-FACTORIAL Myb reporter transcription; actives raise or lower the signal. The essentials: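 Using HepG2 liver cells bearing transiently transfected cis-promoter reporter constructs, the assay measures induction or loss of reporter mRNA after 24 hours of dosing. Detection used fluorescently labeled RT-PCR products separated by capillary electrophoresis.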
Chain of Transcriptional activator Myb (Homo sapiens) (P10242 whole entry, looked up): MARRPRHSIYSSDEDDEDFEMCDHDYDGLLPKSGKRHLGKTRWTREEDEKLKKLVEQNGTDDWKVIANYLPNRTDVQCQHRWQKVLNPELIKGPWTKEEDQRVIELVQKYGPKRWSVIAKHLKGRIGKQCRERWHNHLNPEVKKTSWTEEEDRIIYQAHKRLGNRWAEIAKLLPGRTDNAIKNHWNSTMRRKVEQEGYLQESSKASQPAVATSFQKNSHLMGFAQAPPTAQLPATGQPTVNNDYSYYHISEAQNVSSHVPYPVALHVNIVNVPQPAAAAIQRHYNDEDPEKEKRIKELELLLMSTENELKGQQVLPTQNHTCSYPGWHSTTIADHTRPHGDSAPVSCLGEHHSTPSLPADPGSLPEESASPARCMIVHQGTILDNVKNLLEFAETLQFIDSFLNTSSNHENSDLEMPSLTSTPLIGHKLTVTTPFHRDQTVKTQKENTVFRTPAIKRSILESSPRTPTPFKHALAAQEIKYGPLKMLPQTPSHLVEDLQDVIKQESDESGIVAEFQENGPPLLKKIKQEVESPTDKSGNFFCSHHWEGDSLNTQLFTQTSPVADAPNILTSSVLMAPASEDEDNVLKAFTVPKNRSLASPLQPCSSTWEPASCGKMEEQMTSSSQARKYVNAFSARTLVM

In assay [8] the target is Nuclear respiratory factor 1 (Homo sapiens) (UniProt Q16656). Nature of the assay: ATG_NRF1_CIS: Attagene CIS-FACTORIAL HepG2 Assay for human Nuclear Respiratory Factor 1 (NRF1) Orphan Gene (AID 2282987). To be noted: HepG2 NRF1 cis-element reporter, Attagene multiplex; actives raise or lower the signal. An outline of the steps:
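Reporter mRNA induction or loss in HepG2 cells after 24 h dosing; cis-regulated reporter constructs report endogenous transcription-factor activity. Quantified by RT-PCR/capillary electrophoresis fluorescence, DMSO-referenced.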

Assay [9] concerns the target Myc proto-oncogene protein (Homo sapiens) (UniProt P01106). The assay can be described thus: ATG_Myc_CIS: Attagene CIS-FACTORIAL HepG2 Assay for human Myelocytomatosis (Myc) Proto-Oncogene Transcription Factor (AID 2282990). To be noted: HepG2, Attagene cis-reporter transcription factor activity; actives raise or lower the signal. The essentials:
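Transiently transfected HepG2 cells bearing cis-promoter reporter units for endogenous transcription factors; 24 h exposure. Reporter mRNA measured by RT-PCR, 6-FAM primer extension, HpaI cut and capillary electrophoresis; bidirectional fit relative to DMSO.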

A short description of assay [10]: ATG_NF_kB_CIS: Attagene CIS-FACTORIAL HepG2 Assay for human Nuclear Factor Kappa B (NF-kB) (AID 2282991). To be noted: HepG2 Attagene cis-factorial NF-kB reporter mRNA; actives raise or lower the signal. The essentials: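 DMSO served as negative control and baseline for bidirectional curve fitting. Transiently transfected HepG2 cells were dosed for 24 h, then reporter transcripts were measured by RT-PCR with capillary electrophoresis detection.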

A short description of assay [11]: ATG_NRF2_ARE_CIS: Attagene CIS-FACTORIAL HepG2 Assay for human Nuclear Factor Erythroid 2 Related Factor 2 (NFR2) response to Antioxidant Response Elements (ARE) (AID 2282992).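 As to AC50: reporter mRNA level measured by RT-PCR and capillary electrophoresis fluorescence.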 To be noted: HepG2 Attagene ARE/NRF2 reporter, transcription factor activity; actives raise or lower the signal. An outline of the steps: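 Fluorescence intensity of reporter-specific cDNA fragments, separated by capillary electrophoresis, reflects mRNA induction in transfected HepG2 cells at 24 h. Activity is fitted bidirectionally, DMSO serving as baseline.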

Assay [12] can be described thus: ATG_Oct_MLP_CIS: Attagene CIS-FACTORIAL HepG2 Assay for human Octamer-Binding Transcription Factor (Oct) (AID 2282993). To be noted: HepG2 Attagene cis-factorial Oct reporter, mRNA; actives raise or lower the signal. The essentials: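 HepG2 cells transiently transfected with cis-promoter-driven multiplexed reporter transcription units, dosed for 24 h. Reporter mRNA quantified by RT-PCR, fluorescent labelling, HpaI digestion and capillary electrophoresis; bidirectional fits versus DMSO baseline.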

The nature of assay [13]: BSK_3C_TissueFactor: BioMAP Diversity Plus: 3C Assay for Tissue Factor Biomarker Activity (AID 2282997). To be noted: BioMAP 3C HUVEC, tissue factor biomarker readout; actives raise or lower the signal. An outline of the steps:
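Tissue Factor measured by ELISA, 24 h after treatment of primary HUVEC in the BioMAP 3C setting.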

Assay [14] is described as follows: BSK_3C_uPAR: BioMAP Diversity Plus: 3C Assay for Urokinase-type plasminogen activator receptor (uPAR) Biomarker Activity (AID 2282998). To be noted: BioMAP 3C HUVEC, uPAR biomarker ELISA; actives raise or lower the signal. The essentials: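 Human umbilical vein endothelial primary cells were exposed to test chemical for 24 h. Cell-surface uPAR was then quantified by ELISA, and responses were fitted bidirectionally against DMSO as negative control and baseline.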
In general terms: In an ELISA, binding on a coated surface is turned into a signal by an enzyme label.

Assay [15] is described as follows: BSK_3C_VCAM1: BioMAP Diversity Plus: 3C Assay for Vascular cell adhesion molecule 1 (VCAM1) Biomarker Activity (AID 2282999). To be noted: BioMAP 3C HUVEC, VCAM1 ELISA, cytokine-stimulated; actives raise or lower the signal. The essentials:
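HUVEC primary cells, 24 h compound exposure; VCAM-1 by ELISA; gain/loss of signal fitted bidirectionally vs DMSO baseline.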

Assay [16] in a line: BSK_4H_Eotaxin3: BioMAP Diversity Plus: 4H Assay for Eotaxin 3 Biomarker Activity (AID 2283000).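 As to outcome: CCL26 protein level quantified by ELISA in parallel with SRB cytotoxicity check.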 To be noted: primary human endothelial cells (HUVEC); actives raise or lower the signal. The essentials:
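Eotaxin-3 (CCL26) levels were measured by ELISA in HUVEC primary cultures 24 h post-dosing. Gain or loss of signal was fitted in both directions, with DMSO serving as baseline and negative control.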

Assay [17] concerns the target Cellular tumor antigen p53 (Homo sapiens) (UniProt P04637). Nature of the assay: ATG_p53_CIS: Attagene CIS-FACTORIAL HepG2 Assay for human p53 Transcription Factor (AID 2282994). To be noted: HepG2 p53 cis-element reporter, Attagene mRNA; actives raise or lower the signal. An outline of the steps:
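Transiently transfected HepG2 (multiple cis reporter transcription units); exposure 24 h; reporter RNA via RT-PCR, 6-FAM extension, 2 h HpaI digest at 37 C, CE detection; DMSO baseline.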

Assay [18] is described as follows: ATG_NFI_CIS: Attagene CIS-FACTORIAL HepG2 Assay for human Nuclear Factor I (NFI) (AID 2282989). To be noted: HepG2 cis-regulatory reporter, NFI response element transcription; actives raise or lower the signal. An outline of the steps:
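HepG2 cells transiently transfected with cis-element-driven multiplexed reporter transcription units, dosed for 24 h. Reporter mRNA quantified by RT-PCR, fluorescent labelling, HpaI digestion and capillary electrophoresis; bidirectional fit versus DMSO baseline.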

The target of assay [19] is Glucocorticoid receptor (Homo sapiens) (UniProt P04150). The assay can be described thus: ATG_GR_TRANS: Attagene TRANS-FACTORIAL HepG2 Assay for human Glucocorticoid Receptor (GR) (AID 2282978; active = hit-call score of the fitted dose curve at least 0.9, where 1 is the maximum;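 also: activators score as hits since higher reporter transcript over DMSO is fitted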). To be noted: HepG2 Attagene TRANS GR reporter, mRNA transcription. An outline of the steps:
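Transiently transfected HepG2 cells express chimeric NR-GAL4 proteins acting on GAL4-UAS reporter units. Compounds are applied for 24 h. mRNA induction over DMSO is measured by capillary electrophoresis.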

Chain of Bile acid receptor (Homo sapiens) (Q96RI1 whole entry, looked up, the tested form may be a part): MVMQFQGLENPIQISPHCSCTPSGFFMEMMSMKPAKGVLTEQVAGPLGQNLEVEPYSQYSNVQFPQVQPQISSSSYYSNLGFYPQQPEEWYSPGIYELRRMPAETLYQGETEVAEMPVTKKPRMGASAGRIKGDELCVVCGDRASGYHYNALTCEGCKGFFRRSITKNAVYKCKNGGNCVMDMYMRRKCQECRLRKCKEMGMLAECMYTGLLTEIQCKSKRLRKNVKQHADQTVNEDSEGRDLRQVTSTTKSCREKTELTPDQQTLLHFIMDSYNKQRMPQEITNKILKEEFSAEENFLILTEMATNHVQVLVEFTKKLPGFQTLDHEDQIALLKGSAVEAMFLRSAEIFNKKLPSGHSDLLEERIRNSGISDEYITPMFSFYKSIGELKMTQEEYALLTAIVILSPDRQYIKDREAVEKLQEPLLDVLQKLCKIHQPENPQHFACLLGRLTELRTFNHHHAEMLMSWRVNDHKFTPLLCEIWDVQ
Chain of Glucocorticoid receptor (Homo sapiens) (P04150 whole entry, looked up, the tested form may be a part): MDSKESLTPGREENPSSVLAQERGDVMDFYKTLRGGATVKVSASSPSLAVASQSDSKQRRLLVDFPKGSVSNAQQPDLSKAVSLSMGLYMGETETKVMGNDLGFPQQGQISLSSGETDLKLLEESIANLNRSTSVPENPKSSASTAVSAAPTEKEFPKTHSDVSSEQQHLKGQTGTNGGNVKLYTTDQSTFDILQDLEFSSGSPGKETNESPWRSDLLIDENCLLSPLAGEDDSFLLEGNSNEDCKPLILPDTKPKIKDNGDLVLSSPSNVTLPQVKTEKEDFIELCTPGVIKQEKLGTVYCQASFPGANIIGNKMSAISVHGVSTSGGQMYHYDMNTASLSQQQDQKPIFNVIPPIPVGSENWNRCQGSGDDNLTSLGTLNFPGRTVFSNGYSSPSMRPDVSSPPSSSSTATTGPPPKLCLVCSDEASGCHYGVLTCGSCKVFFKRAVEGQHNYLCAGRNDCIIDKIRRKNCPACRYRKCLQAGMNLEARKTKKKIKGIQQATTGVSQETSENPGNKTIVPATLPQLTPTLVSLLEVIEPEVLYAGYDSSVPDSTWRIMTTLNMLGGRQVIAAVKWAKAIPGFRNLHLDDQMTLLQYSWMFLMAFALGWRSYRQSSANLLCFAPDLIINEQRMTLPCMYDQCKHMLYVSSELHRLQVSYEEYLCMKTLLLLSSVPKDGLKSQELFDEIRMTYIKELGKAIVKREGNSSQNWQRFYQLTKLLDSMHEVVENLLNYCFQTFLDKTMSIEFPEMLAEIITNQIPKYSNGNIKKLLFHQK
Chain of Cellular tumor antigen p53 (Homo sapiens) (P04637 whole entry, looked up): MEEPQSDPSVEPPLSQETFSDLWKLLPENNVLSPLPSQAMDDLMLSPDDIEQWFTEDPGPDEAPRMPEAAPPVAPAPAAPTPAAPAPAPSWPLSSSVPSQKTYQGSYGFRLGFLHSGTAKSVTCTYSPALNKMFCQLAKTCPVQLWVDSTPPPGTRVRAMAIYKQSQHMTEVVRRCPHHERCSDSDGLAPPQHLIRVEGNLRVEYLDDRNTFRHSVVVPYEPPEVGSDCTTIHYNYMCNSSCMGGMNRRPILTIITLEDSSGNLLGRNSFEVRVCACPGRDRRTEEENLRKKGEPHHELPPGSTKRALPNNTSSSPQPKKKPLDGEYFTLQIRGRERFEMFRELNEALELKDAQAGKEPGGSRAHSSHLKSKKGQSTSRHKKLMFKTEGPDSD
Chain of Hepatocyte nuclear factor 4-alpha (Homo sapiens) (P41235 whole entry, looked up): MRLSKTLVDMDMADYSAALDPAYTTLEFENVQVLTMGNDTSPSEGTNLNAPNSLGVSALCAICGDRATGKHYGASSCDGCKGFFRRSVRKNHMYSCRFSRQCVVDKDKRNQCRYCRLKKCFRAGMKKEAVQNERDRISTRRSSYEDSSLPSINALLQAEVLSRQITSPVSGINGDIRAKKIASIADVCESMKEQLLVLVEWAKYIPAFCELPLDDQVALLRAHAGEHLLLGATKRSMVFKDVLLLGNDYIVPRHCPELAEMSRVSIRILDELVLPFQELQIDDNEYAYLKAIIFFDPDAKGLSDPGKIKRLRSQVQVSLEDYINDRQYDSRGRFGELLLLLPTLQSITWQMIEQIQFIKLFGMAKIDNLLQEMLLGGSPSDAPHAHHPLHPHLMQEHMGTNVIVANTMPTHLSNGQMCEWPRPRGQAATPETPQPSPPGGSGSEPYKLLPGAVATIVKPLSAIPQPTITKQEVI
Chain of Oxysterols receptor LXR-alpha (Homo sapiens) (Q13133 whole entry, looked up, the tested form may be a part): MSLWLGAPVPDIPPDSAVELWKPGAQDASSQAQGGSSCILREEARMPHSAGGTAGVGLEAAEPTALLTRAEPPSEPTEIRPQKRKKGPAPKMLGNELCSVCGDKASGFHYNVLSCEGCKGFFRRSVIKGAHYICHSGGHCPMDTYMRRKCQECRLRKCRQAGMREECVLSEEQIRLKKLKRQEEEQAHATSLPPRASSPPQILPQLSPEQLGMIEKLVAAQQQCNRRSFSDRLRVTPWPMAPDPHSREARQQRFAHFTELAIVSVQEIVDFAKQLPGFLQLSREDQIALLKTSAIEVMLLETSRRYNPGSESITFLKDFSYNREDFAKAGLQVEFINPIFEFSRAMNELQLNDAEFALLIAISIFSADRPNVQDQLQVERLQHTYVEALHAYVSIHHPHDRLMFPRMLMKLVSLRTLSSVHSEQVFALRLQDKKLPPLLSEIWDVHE
Chain of Myc proto-oncogene protein (Homo sapiens) (P01106 whole entry, looked up): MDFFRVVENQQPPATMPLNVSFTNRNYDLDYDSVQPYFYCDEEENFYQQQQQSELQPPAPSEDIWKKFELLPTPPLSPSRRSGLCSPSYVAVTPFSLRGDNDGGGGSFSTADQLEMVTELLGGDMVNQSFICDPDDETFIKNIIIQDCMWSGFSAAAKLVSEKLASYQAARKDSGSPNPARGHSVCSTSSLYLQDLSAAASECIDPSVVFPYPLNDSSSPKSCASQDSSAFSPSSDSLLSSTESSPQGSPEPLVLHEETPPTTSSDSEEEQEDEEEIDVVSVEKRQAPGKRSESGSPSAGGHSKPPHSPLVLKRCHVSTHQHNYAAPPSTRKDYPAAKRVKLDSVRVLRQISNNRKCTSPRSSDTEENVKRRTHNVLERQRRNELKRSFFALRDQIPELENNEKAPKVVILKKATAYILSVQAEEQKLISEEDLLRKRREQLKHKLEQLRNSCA
Chain of Nuclear respiratory factor 1 (Homo sapiens) (Q16656 whole entry, looked up): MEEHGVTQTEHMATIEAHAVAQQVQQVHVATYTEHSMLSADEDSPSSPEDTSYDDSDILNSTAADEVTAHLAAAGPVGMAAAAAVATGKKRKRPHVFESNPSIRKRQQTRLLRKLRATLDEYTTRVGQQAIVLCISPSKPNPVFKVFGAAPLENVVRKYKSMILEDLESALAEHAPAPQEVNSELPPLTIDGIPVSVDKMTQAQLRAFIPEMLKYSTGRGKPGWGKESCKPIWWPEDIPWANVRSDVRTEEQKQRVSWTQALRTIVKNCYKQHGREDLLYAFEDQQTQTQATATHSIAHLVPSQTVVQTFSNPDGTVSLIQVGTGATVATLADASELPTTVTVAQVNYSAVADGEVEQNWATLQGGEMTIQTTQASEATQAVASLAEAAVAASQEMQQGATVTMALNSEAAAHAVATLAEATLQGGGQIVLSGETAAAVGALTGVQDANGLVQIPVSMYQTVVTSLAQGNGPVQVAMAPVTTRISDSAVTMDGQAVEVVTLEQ

For the compound `C[C@]12CC[C@@H]3c4ccc(O)cc4CC[C@H]3[C@@H]1CCC2=O`, the result in assay [1], in assay [2], in assay [3], in assay [4], in assay [5] and in assay [6] was inactive. Besides, the compound was called inactive in assay [7], in [8], in assay [9], in [10], in [11] and in assay [12]. For the same compound, the result in assay [13], in assay [14], in assay [15] and in assay [16] was inactive.
Take `Cc1ncc(CO)c(CO)c1O`: the compound was classed as inactive in assay [1], in [2], in assay [4], in [6], in assay [7] and in [8]. The result in assay [9], in [11], in assay [12], in assay [17], in assay [13] and in assay [14] was inactive. Besides, the result in assay [15] and in assay [16] was inactive.
Take `Cc1cccc2ccccc12`: the result in assay [1], in assay [3], in [4], in [5], in [6] and in assay [7] was inactive. Moreover, the call in [8], in assay [18], in assay [9], in assay [10], in [11] and in [12] was inactive. Further, the compound was called inactive in assay [17], in assay [13], in assay [14], in [15] and in assay [16].
In general, AC50 refers to the concentration at which the activity in the assay is half-maximal. Take `O=C1CCC(C2CCCCC2)CC1`: the outcome in assay [19], in assay [1], in assay [2], in assay [4], in [5] and in assay [6] was inactive. Further, the compound was called inactive in assay [7], in assay [8], in [18], in assay [9], in assay [10] and in [12]. Moreover, the result in assay [17], in assay [13], in assay [14], in [15] and in assay [16] was inactive. In addition, the AC50 is 147 µM (active) in assay [7], 187 µM (active) in [9], 100 µM (active) [middle of 4 runs] in assay [11] and 166 µM (active) in [17].
Take `Cc1c2ccccc2c(C)c2c1ccc1ccccc12`: the call in assay [1], in [2], in assay [4], in assay [5], in assay [7] and in [8] was inactive. Also, the outcome in assay [10], in assay [12], in assay [17] and in assay [13] was inactive. For the same compound, the AC50 in assay [9] is 64.1 µM (active); in [11], 12.4 µM (active); in assay [14], 15.2 µM (active); in assay [15] it was 20 µM (active); in assay [16] it was 28.6 µM (active).
Regarding `CN(C)C(=O)C1(N2CCCCC2)CCN(CC[C@@]2(c3ccc(Cl)c(Cl)c3)CN(C(=O)c3ccccc3)CCO2)CC1`, the outcome in assay [1], in assay [2], in assay [4], in assay [6], in [7] and in assay [8] was inactive. Moreover, the compound was called inactive in [9], in assay [12] and in [17]. For the same compound, the AC50 in [10] was 0.62 µM (active); in [11], 0.458 µM (active); in [13], 33.1 µM (active); in assay [14], 7.23 µM (active); in assay [15], 29.5 µM (active); in assay [16], 27.9 µM (active).
